Structures are written as SMILES. The panel holds about 83,000 compounds, 20% with a hit somewhere; the sample as a whole holds those more often.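 Negative percent growth values reflect cell death: -40 means 40% of the cells present at the start died, and -100 means all died.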 Activity calls are given as the source filed them. How the source made its calls: active means growth percent below 10; inactive means the rest.

The assay relates to MDA-MB-468 breast. The assay is described as follows: NCI-60 one-dose screen, 48 h (100 = growth as untreated, 0 = no growth, -100 = all killed). The conditions noted are these: 10 µM unless noted.
For the molecule `CCN1C(=O)N(CC)C2SC(N/N=C/C=C/c3ccccc3OC)=NC21` (stereo not given), the growth was 36.8% (inactive). In the case of `CCC/C=C(/C(C)=O)C(=O)OCC`, the growth was 88.3% (inactive). On to `COc1ccc2c(c1)c(CC(=O)[Se]CC#N)c(C)n2C(=O)c1ccc(Cl)cc1`, for which the growth was -43.2% (active). In the case of `O=C1Nc2ccccc2C1(c1c[nH]c2ccccc12)c1c[nH]c2ccccc12`, the growth was -23.3% (active). With `CCN1CCN(c2nc(NCCCNc3ccnc4cc(Cl)ccc34)c3ccccc3n2)CC1`, the growth was 29.1% (inactive). The figure for `COc1ccc(Cc2nn(CC(=O)N/N=C/c3ccc(Cl)cc3)c(=O)c3c(C)noc23)cc1` is 80.4% (inactive). Regarding `CC(=O)c1c(C)nc2ccccc2c1/C=C/c1ccc(F)cc1`, the growth is 46.1% (inactive). Regarding `COc1ccc2c(c1)C(CC(=O)NN)CCC2` (stereo not given), the growth is 102% (inactive). With `NC1=C(/C(N)=N/O)C(c2ccccc2)c2ccc3ccccc3c2O1` (stereo not given), the growth is -1.49% (active). `CC(=O)Nc1cccc(-n2cnc3cc(-c4ccc(O)cc4)ccc32)c1`: the growth was -0.935% (active). Turning to `COC1=CC(c2ccc[nH]2)=N/C1=C\c1[nH]c(C)c(C(=O)Oc2ccccc2)c1C`, the growth is -82.9% (active). As for `COc1cccc(Nc2ncnn3ccc(CN4CC[C@@H](N)[C@H](O)C4)c23)c1`, the growth is -42.4% (active). As for `CCN1CCN(C(=O)[C@]23CC[C@@H](C)[C@H](C)[C@@H]2C2=CC[C@@H]4[C@@]5(C)C/C(=C/c6cccnc6)C(=O)C(C)(C)[C@@H]5CC[C@@]4(C)[C@]2(C)CC3)CC1`, the growth is 16.4% (inactive). The figure for `NC1=Nc2cc(OCCCCN3Cc4ccccc4C3)c(OCC3CC3)cc2C12CCCC2` is 7.97% (active); for `COc1cc2oc(-c3cccc(NC(=O)c4cc(NC(=O)[C@H](C)NC(=O)OC(C)(C)C)ccc4C)c3)cc(=O)c2c(OC)c1OC` it is 84.3% (inactive); for `COc1cc(CNC(=O)CCCC/C=C/C(C)C)ccc1OCc1nnc(Nc2ccc([N+](=O)[O-])cc2)o1` it is 53.7% (inactive).

As to `COc1ccc(-n2c(/C=C3\C(=O)Nc4ccccc43)ccc2CO)cc1`, the growth is 96.4% (inactive). As for `c1ccc2c(c1)nc(-n1ccnc1)c1nc3ccccc3n12`, the growth is 76% (inactive).

For the molecule `O=C1/C(=C/c2ccc(OCc3ccccc3)cc2)Oc2cc(OCCN3CCCCC3)ccc21`, the growth is 48.3% (inactive). For the molecule `COc1cccc2c(N=NC(=O)c3ccc(S(N)(=O)=O)cc3)c(O)[nH]c12`, the growth was 101% (inactive). Take `COc1ccc(NC2=C(Br)C(=O)C(C)=C(C)C2=O)cc1OC`: the growth was -66.6% (active). In the case of `N#C/C(=N\Nc1ccc(Cl)cc1)C(=O)C1CC1`, the growth is 27.1% (inactive). For `O=C(Nc1ccc(Br)c(Cl)c1)c1cc(F)ccc1O`, the growth was -24.5% (active). As to `Cc1ccc(C(c2c(O)c3cc(Br)ccc3[nH]c2=O)c2c(O)c3cc(Br)ccc3[nH]c2=O)cc1`, the growth is 94.7% (inactive). Turning to `COc1cc(OC)cc(-c2ccc(-c3ccc(C(=N)N)cn3)s2)c1`, the growth was 64.4% (inactive). As to `CC(=O)OC[C@H]1O[C@@H](n2c(=O)cc(N)[nH]c2=O)C(OC(C)=O)[C@@H]1OC(C)=O` (stereo not given in full), the growth was 98.8% (inactive).

Take `CS(=O)(=O)c1ccc(Cl)c([N+](=O)[O-])c1`: the growth is 103% (inactive). `N#C/C(=C/c1ccc(O)c([N+](=O)[O-])c1)c1nc(-c2ccc([N+](=O)[O-])cc2)cs1`: the growth is 14.3% (inactive). The figure for `CCC(C)[C@H]1OC(=O)[C@H](C(C)C)N(C)C(=O)[C@@H](C(C)C)OC(=O)[C@H](C(C)C)N(C)C(=O)[C@@H](C(C)CC)OC(=O)[C@H](C(C)C)N(C)C1=O` (stereo not given in full) is -0.281% (active); for `NC(=O)NO` it is 109% (inactive); for `COc1cc(C2CC(c3ccc(Cl)cc3)=NN2C=O)ccc1OS(=O)(=O)c1ccc(C)cc1` (stereo not given) it is 60.6% (inactive). For `CS(=O)(=O)Nc1cc(-c2ccc3ncnc(Nc4ccc(OCc5ccccn5)c(Cl)c4)c3c2)cnc1Cl`, the growth was -55.4% (active). As to `O=C1NC(=O)/C(=C/c2c(-c3ccccc3)nc3sc(COc4ccccc4)nn23)S1`, the growth is 98.9% (inactive). Turning to `CC(N)C(=O)NNc1n[nH]c(=S)n1N` (stereo not given), the growth was 82% (inactive). As for `CC(=O)C[n+]1ccccc1Sc1ccc(Cl)cc1`, the growth is 97.3% (inactive). The figure for `Fc1ccc(-c2nc(-c3ccc(-c4nc5ccc(F)cc5[nH]4)cc3)no2)cc1` is 56.2% (inactive).

Consider `c1cc2[nH]ncc2cc1-c1nc2ccc3[nH]ncc3c2c2c1CCC2`, for which the growth is 3.92% (active). In the case of `CCCCCCCCCc1ccc(OCCOCCOCCOCCOCCOCCOCCOCCOCCO)cc1` it was -11.7% (active); in that of `COc1c2c(cc3c1C(=O)N[C@@H]1[C@@H](O)[C@@H](O)[C@H](O)C[C@@H]31)OCCO2`, 93.1% (inactive); in that of `C(=N\Nc1ncnc2sc3c(c12)CCNC3)/c1cccc2ccccc12`, 72.1% (inactive).

The values are drawn from PubChem BioAssay (NCI).
